# The campaign covered roughly 150,000 compounds. About 6,500 (4.3%) were called active. Inconclusive results (about 12%) are left out. The rule behind the calls is not given here. This excerpt belongs to a sample that is enriched for actives.
# Target: T1, 15-hydroxyprostaglandin dehydrogenase [NAD(+)] (Homo sapiens) (UniProt P15428)
# T1 sequence (whole entry): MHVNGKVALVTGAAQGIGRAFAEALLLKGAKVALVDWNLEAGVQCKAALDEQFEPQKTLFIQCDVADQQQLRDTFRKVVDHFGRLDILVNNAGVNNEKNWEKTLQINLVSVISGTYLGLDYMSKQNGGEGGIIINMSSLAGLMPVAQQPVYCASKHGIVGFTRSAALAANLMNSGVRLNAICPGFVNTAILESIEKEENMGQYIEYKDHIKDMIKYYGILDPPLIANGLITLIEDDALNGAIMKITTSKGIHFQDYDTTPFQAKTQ
row,Compound,Potency
1,O=C(O)c1cc(/N=N\c2ccc(S(=O)(=O)Nc3ccccn3)cc2)ccc1O,14.1 µM (active)
2,O=C(/C=C\c1ccco1)Nc1nc(-c2ccccc2)cs1,inactive
3,O=C(O)c1cc(/N=N/c2ccc(S(=O)(=O)Nc3ccccn3)cc2)ccc1O,15.8 µM (active)

# — ChEMBL document CHEMBL1201862, “PubChem BioAssay data set” (2004)
